Data taken from PubChem BioAssay (NCATS).
Unmarked numbers belong to inactive results. Results filed as inconclusive are left out. Where a call stands in place of a potency, no number is given. Active and inactive are the calls of the source. Calls come from the whole dose curve; as a rule, active = well fitted curve in the direction sought with a large enough effect; inconclusive = small, poorly fitted or top-dose-only effect, or another doubt; inactive = no such curve, though single readings can be large; an effect the other way counts as inactive or inconclusive.

Experiments:
[1] = biological target: Tyrosine-protein kinase Yes (Homo sapiens) (UniProt P07947); experiment: qHTS for small molecule inhibitors of Yes1 kinase: Primary Screen (AID 686947); settings: Yes1 kinase biochemical qHTS inhibition; series mostly up to 76.9 µM; note: nearly all actives have a fitted effect of over 60% in size; note: potency is the fitted concentration of half-maximal effect
Summary of the method: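 In this qHTS format, inhibition is expressed relative to DMSO controls with enzyme (maximum) and without enzyme (minimum). The 60 min room-temperature reaction uses 0.1 mM ATP, with ADP detected by luminescence.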

[2] = qHTS for small molecule inhibitors of Yes1 kinase: Counter Assay (AID 686950); settings: series mostly up to 76.9 µM;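 note: no kinase present so only ADP-Glo detection of a fixed ADP amount is tested; luminescence from ADP-Glo reporting ADP in a fixed ATP and ADP mixture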
Summary of the method: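 Measuring interference with ADP-Glo, the assay ran 60 min at room temperature on an ATP/ADP mix lacking enzyme. Values were normalized to ATP-plus-ADP (maximum) and ATP-only (minimum) DMSO controls.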

[3] = qHTS Assay for Identifying Gametocytocidal Compounds (AID 743244); note: potency is the fitted concentration of half-maximal effect;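 for max response: actives lower the fluorescent signal which means gametocytes are killed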; settings: P. falciparum 3D7 stage III-V gametocytes, alamarBlue, 72 h; max response: stronger effect = lower value
Summary of the method: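 Stage III-V P. falciparum 3D7 gametocytes, 20,000 per well, were exposed to compounds for 72 h at 37C, 5% CO2. AlamarBlue was then added for 24 h and viability was read as fluorescence at Ex 525/Em 598 nm.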

Sequence of Tyrosine-protein kinase Yes (Homo sapiens) (P07947 whole entry, looked up): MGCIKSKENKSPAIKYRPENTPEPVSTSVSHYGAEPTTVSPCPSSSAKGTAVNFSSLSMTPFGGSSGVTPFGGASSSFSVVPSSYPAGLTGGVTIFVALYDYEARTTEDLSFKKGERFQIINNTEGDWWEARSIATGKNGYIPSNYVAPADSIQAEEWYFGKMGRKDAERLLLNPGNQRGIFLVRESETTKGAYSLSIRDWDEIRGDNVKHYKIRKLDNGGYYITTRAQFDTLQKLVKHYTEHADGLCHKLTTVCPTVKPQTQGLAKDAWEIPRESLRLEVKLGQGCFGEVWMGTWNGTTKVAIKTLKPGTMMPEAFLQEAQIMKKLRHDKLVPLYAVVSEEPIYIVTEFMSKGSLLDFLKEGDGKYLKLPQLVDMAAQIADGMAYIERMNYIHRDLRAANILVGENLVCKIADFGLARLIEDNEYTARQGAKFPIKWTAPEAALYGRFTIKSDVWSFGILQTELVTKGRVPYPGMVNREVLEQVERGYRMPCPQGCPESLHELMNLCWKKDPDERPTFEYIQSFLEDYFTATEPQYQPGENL

Row | SMILES | Potency [1] | outcome [2] | Potency [3] | max response [3] [%]
1 | O=C(NC1CCNCC1)c1[nH]ncc1NC(=O)c1c(Cl)cccc1Cl | inactive | inactive |  | 
2 | CC1(C)CCC(c2ccc(Cl)cc2)=C(CN2CCN(c3ccc(C(=O)NS(=O)(=O)c4ccc(N[C@H](CCN5CCOCC5)CSc5ccccc5)c(S(=O)(=O)C(F)(F)F)c4)cc3)CC2)C1 | 30.7 µM (active) | inactive |  | 
3 | CCC(=C(c1ccccc1)c1ccc(OCCN(C)C)cc1)c1ccccc1 | inactive | inactive |  | 
4 | Cc1[nH]c2ccccc2c1CCNCc1ccc(C=CC(=O)NO)cc1 | 13.7 µM (active) | inactive | 1.18 µM (active) | 
5 | C1Cc2[nH]nc(-c3nn[nH]n3)c2C1 | inactive | inactive |  | 
6 | Nc1ccccc1NC(=O)c1ccc(CNc2nccc(-c3cccnc3)n2)cc1 | inactive | inactive |  | 
7 | CN1CCN(c2cc(C(=O)Nc3ccc4c(c3)-c3c(c(C(N)=O)nn3-c3ccc(F)cc3)CC4)c(Cl)cn2)CC1 | inactive | inactive |  | 
8 | O=C(c1ccc(Nc2nccc(-c3cc4ccccc4s3)n2)cc1)N1CCC(N2CCCC2)CC1 | 0.0688 µM (active) | inactive |  | 
9 | CC(=O)OCCN1C(=O)c2c(C)nc3ccc(S(=O)(=O)N4CCOCC4)cc3c2C1=O | inactive | inactive |  | 15.6
10 | CCN(CC)CCCCNc1ncc2cc(-c3cc(OC)cc(OC)c3)c(NC(=O)NC(C)(C)C)nc2n1 | 9.72 µM (active) | inactive |  | 
11 | COc1ccc2c(c1)CC[C@@H](CN(C)CC(=O)O)[C@H]2c1ccccc1 | inactive | inactive |  | 4.46
12 | O=C(C=Cc1cccnc1)NCCCCC1CCN(C(=O)c2ccccc2)CC1 | inactive | inactive |  | 
13 | Nc1ccc(C(=O)c2cc3c(ccc4ccccc43)[nH]2)cc1 | 30.7 µM (active) | inactive |  | 
14 | N#Cc1c(O)c2c(-c3ccc(-c4ccccc4O)cc3)csc2[nH]c1=O | inactive | inactive |  | 
15 | CC1(O)CC(c2nc(-c3ccc4ccc(-c5ccccc5)nc4c3)c3c(N)nccn23)C1 (stereo unspecified) | 1.73 µM (active) | inactive |  | 
16 | C=C1C(=CC=C2CCCC3(C)[C@@H]([C@H](C)C=CC=CC(O)(CC)CC)CC[C@@H]23)C[C@@H](O)C[C@@H]1O (stereo partly specified) | inactive | inactive |  | 

Row | SMILES | Potency [1] | outcome [2] | Potency [3] | max response [3] [%]
17 | CCCCCN(CCC12CC3CC(CC(C3)C1)C2)C(=O)NCCCc1ccncc1 | inactive | inactive |  | 
18 | O=C(Nc1cc(C(F)(F)F)cc(C(F)(F)F)c1)c1cc(Cl)ccc1O | inactive | inactive |  | 
19 | C=CC(=O)Nc1cc2c(Nc3ccc(F)c(Cl)c3)ncnc2cc1C#CC(C)(C)N1CCN(C)CC1 | 0.0972 µM (active) | inactive | 18.7 µM (active) | 
20 | CN(C)CCCN=c1c2ccccc2n(C)c2[nH]c(=O)n(C)c(=O)c12 | inactive | inactive | 14.8 µM (active) | 
21 | CC(C)(O)CCc1ccc(OCc2cc(-c3cccc(OC(F)F)c3)c3ncccc3c2)cc1 | inactive | inactive |  | 9.3
22 | CC1(C)OC2=C(C(=O)c3ccccc3C2=O)[C@H](NCc2ccccc2)[C@H]1O | inactive | inactive | 0.743 µM (active) | 
23 | CC(=O)OCC(=O)[C@@]1(O)[C@H](C)C[C@H]2[C@@H]3C=C(C)C4=Cc5c(cnn5-c5ccccc5)C[C@]4(C)[C@@H]3[C@@H](O)C[C@@]21C | inactive | inactive |  | -18.2
24 | COc1ccc(OC)c(-c2nnc3ccc(-c4ccc(OC)c(O[C@@H]5CCOC5)c4)nn23)c1 | inactive | inactive |  | -15.7
25 | CC[C@@H]1C(=O)N(C)c2cnc(Nc3ccc(C(=O)NC4CCC(N5CCN(CC6CC6)CC5)CC4)cc3OC)nc2N1C(C)C (stereo partly specified) | inactive | inactive | 7.43 µM (active) | 
26 | Cn1c2cc(S(C)=O)sc2c2cnn(Cc3cccc(N)c3)c(=O)c21 (stereo unspecified) | inactive | inactive |  | 8.65
27 | C[C@]1(CO)CN(c2cc(C(=O)Nc3ccc4c(c3)-c3c(c(C(N)=O)nn3-c3ccc(F)cc3)CC4)c(Cl)cn2)C[C@@]1(C)CO | inactive | inactive |  | -20.6
28 | O=C(O)c1ccc2c(c1)nc(Nc1cccc(Cl)c1)c1ccncc12 | 0.487 µM (active) | inactive |  | 35.3
29 | COc1ccc(C=Cc2cc(OC)c(OC)c(OC)c2)cc1O | inactive | inactive |  | 18.2
30 | CC(C)c1ccc(Cn2ccc3c4c(N)nc(NC5CC5)nc4ccc32)cc1 |  | inactive |  | 
31 | Nc1ccccc1NC(=O)c1ccc(CNC(=O)OCc2cccnc2)cc1 | 15.4 µM (active) | inactive |  | -2.71
